RAD52 anneal inh: RAD52 DNA annealing inhibitors, primary screen, biochemical, FRET, single point, set 2; 360,000 tested, 0.46% active; recombinant RAD52 DNA annealing, FRET fluorescence; DNA repair protein RAD52 homolog (Homo sapiens), P43351; inhibition, % at 18.7 µM;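 active = every replicate showing at least 50% inhibition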
Target sequence (P43351 whole entry, looked up): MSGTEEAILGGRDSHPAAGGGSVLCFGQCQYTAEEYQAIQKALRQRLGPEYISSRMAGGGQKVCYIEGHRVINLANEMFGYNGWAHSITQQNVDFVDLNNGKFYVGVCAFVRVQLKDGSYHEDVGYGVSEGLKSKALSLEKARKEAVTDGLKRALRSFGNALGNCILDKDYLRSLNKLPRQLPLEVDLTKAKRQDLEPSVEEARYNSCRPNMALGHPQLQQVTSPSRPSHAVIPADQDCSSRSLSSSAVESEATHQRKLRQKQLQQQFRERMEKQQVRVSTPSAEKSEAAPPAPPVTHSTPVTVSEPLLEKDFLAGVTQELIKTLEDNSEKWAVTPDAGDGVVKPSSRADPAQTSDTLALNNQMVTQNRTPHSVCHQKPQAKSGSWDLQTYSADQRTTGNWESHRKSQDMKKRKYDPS
Glyco luc inh: increase of ERlucT glycosylation luciferase signal, primary screen, N-linked glycosylation inhibitor project, D54 ERlucT cells, luminescence, set 2. reporter increase, % at 12.5 µM. 360,000 tested, 0.23% active. D54 ERlucT glycosylation luciferase reporter, 24 h; percent of 100 nM tunicamycin response;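 active = mean luciferase reporter signal, scaled so untreated is 0 and the glycosylation-blocking control 100, at or above a set limit in every replicate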;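 note: luciferase carries N-glycosylation sites so blocking glycosylation raises the light; 0% = median of neutral control wells and 100% = median of 100 nM tunicamycin wells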
RAD54 branch: inhibitors of human RAD54 branch migration, primary screen, biochemical, fluorescence, single point. RAD54 Holliday junction branch migration, FAM/BHQ fluorescence. DNA repair and recombination protein RAD54-like (Homo sapiens), Q92698. 360,000 tested, 0.14% active. inhibition, % at 10.4 µM. AID 602329, 2012;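 active = mean normalized replicate activity at least 40 and at least half of replicates scoring 40 or more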;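 note: 0% = median of neutral control wells and 100% = median of positive control wells; inhibitors cause a drop in the FAM fluorescence signal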
NRP1-CendR mod: modulators of CendR peptide binding to NRP-1, primary screen, biochemical, fluorescence polarization, uHTS. Neuropilin-1 (Homo sapiens), O14786. FAM-RPARPAR peptide binding to NRP-1. inhibition, % at 25 µM. 360,000 tested, 0.85% active. AID 602438, 2012;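 active = inhibition or corrected inhibition above about 18%, plus a signal ratio from 0.5 to 1.5, limit read from the data, passing the limit was not always enough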
FID counter: compounds displacing fluorescent DNA intercalator, primary screen, artefact control for HCV NS3 helicase inhibitor project, biochemical, FID fluorescence. AID 1845, 2009. DNA fluorescent intercalator displacement. inhibition, % at 7.9 µM. 290,000 tested, 0.17% active; in the data active = inhibition above about 37%;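 note: 0% = vehicle and 100% = reference compound; higher means more ethidium bromide displaced from hairpin DNA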
miR-122 sensor: miR-122 Renilla sensor signal increase in Huh7, primary screen, miR-122 inhibitor project, cell-based, single point, plate reader | Huh7 miR-122 Renilla luciferase sensor, 48 h; neutral wells = 0, positive control = 100 | activation (reporter increase), % at 12.5 µM | 340,000 tested, 0.3% active | AID 602342, 2012;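 active = mean replicate activation score at least 90 and every replicate individually at or above 90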;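 note: higher luciferase means less miR-122 activity so hits act as miR-122 inhibitors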
The depositor's hits bear a star; ? = inconclusive; · = no result given; [ ] = remark or other dose. The list is not random: actives were taken first. Their share in the collection is about 1.5%.

SMILES	RAD52 anneal inh	Glyco luc inh	RAD54 branch	NRP1-CendR mod	FID counter	miR-122 sensor
CC(=O)N1[C@H](CN(C(=O)c2ccc(F)cc2)C(C)C)[C@H](c2ccccc2)[C@@H]1CO	0	·	-1	·	·	-67[16.7 µM]
CCN1C(=O)C(=O)c2cc(C)ccc21	-5	4	-2	34*	·	-5
COc1cccc(-c2ccc([C@@H]3[C@@H](CO)N4C(=O)CN(C(=O)C5CCC5)C[C@@H]34)cc2)c1	2	·	·	·	·	·
Cc1ccc(S(=O)(=O)NCCC(C)C)cc1[N+](=O)[O-]	-14	1	·	2	-2	232*
O=S(=O)(c1cccs1)N1CCCCC1	-5	-2	2	35*	·	-3
Nc1c(N(CCC2=CCCCC2)C(=O)Cc2ccc(F)cc2)c(=O)[nH]c(=O)n1Cc1ccccc1	-11	-1	·	-6	·	·
COc1ccc2c3c([nH]c2c1)[C@@H](CO)N(Cc1ccccc1)CC31CCN(S(C)(=O)=O)CC1	-96	·	·	·	·	·
NC(=O)N=Nc1c2[nH]c3ccccc3nc-2c2ccccc12	-11	94*	?	14	-10	-5
CN1CCN(CCCNC(=O)CCCOc2cc(=O)n(C)c3ccccc23)CC1	·	10	13	-13	4	-1
Cc1cccc(NC(=S)N(CCCN(C)C)Cc2cc3cc4c(cc3[nH]c2=O)OCO4)c1	11	2	·	-2	38*	·
CCc1nc(OCC(=O)c2ccccc2)c(C#N)c2c1COC(C)(C)C2	·	0	5	19*	-8	7
CCOc1cc(CNC(C)(C)C)ccc1OCC(=O)Nc1cccc(C(F)(F)F)c1	-4	-4	·	-2	38*	6
Cc1ccc2nc(N(CCCN(C)C)C(=O)c3ccc4c(c3)CCCC4)sc2c1	·	-9	26	-6	22	-12
O=C(COc1ccc(Cl)cc1Br)N1CCN(c2ccccc2)CC1	·	-2	-10	34*	-9	-1
Cc1cccc(NC(=O)CSc2nc3sc(C)cc3c(=O)n2C)c1	-15	1	2	19*	·	-3
CN1C(=O)c2cc(NC(=O)C3CCCC3)ccc2OC[C@H]2O[C@H](CC(=O)NCCc3ccncc3)CC[C@@H]21	-7	·	·	·	·	·
COc1ccc2c(c1)[C@H]1[C@H](CO2)[C@H](c2ccccc2)[C@]2(C)C(=O)N[C@H](C)C(=O)N12	3	-2	1	11	·	9
O=C(NCCc1ccccc1)c1ccc(Br)o1	-7	0	1	24*	-1	-1
CCOc1ccc(-n2c(Cc3cc(=O)[nH]c(=O)[nH]3)nnc2SC(C)C)cc1	·	1	-13	38*	-13	3
O=C(NCC(=O)N1CCN(c2ccccc2)CC1)c1ccco1	-4	1	-3	27*	-7	·
Cc1nc(-c2ccccc2)sc1C(=O)CSc1ccccc1	·	3	-6	28*	-3	-4
C#CCOCCOCCOCCNc1nc(N2CCN(C(=O)CCCCCCCCCCNC(=O)[C@H]([C@@H](C)CC)n3cc(CCCCN=C(N)N)nn3)CC2)nc(N2CCN(C(=O)CCCCCCCCCCNC(=O)[C@H](CO)n3cc(CCCCCN)nn3)CC2)n1	·	-16	2	28*	·	-9
O=C(Nc1ccccc1-c1ccccc1)c1ccccc1	2	2	-4	5	-4	0
CCCNC(=O)c1cc2c(c(-c3cccc(-c4ccncc4)c3)n1)[C@@H](CCO)N(S(=O)(=O)CC)C2	0	·	·	·	·	·
